Laboratory results as given in ChEMBL document CHEMBL3433997, “St. Jude Leishmania screening dataset” (2016).

Target: Hexose transporter 1 (Plasmodium falciparum) (UniProt O97467)
Test: ST_JUDE_LEISH: Cytotoxicity at 2uM final concentration against transgenic Leishmania Mexicana promastigotes LmPfHT that are glucose transport deficient and complemented with the Plasmodium falciparum hexose transporter. Activity is measured by DNA content using SYBR green in vitro
Format: functional

| SMILES | inhibition |
| --- | --- |
| O=C(NCc1cccc(C(F)(F)F)c1)C(c1cc2ccccc2o1)N1CCN(C(c2ccccc2)c2ccccc2)CC1 (stereo not given) | 2.33% |
| CCc1cc(N2CCN(c3ccccc3F)CC2)nc(SCc2ccc(C(=O)NC3CC3)o2)n1 | 1.67% |
| CCN(CCCN1CCCCC1)c1cc(C)nc(Nc2cc(C)ccc2C)n1 | 0.68% |
| Cn1nc(C(F)(F)F)c(-c2ccc(F)cc2)c1NC(=O)Nc1ccc(F)cc1 | 4.67% |
| COc1ccc2c(c1)S(=O)(=O)N=C(N1CCCC1c1ccc(Cl)c(Cl)c1)N2C (stereo not given) | -0.89% |
| O=C(CSc1nc2ccccc2c(=O)n1CC1CCCO1)Nc1cc(C(F)(F)F)ccc1Cl (stereo not given) | 9.45% |
| CCC[C@@H]([C@@H](CC(C)C)C(=O)N[C@@H](CCCNc1nccc(C(F)(F)F)n1)C(=O)Nc1nccs1)N(O)C=O | 4.8% |
| Cc1n[nH]c(C)c1C1CCN(CC2CCC(NC(=O)/C=C/c3ccc(Cl)c(Cl)c3)CC2)CC1 (stereo not given) | 4.25% |
| O=C(C=Cc1ccc(Cl)c(Cl)c1)NCCCCCN1CCC(CCNC(=O)c2sc3ccccc3c2Cl)CC1 | 9.43% |
| CN1CCCN(Cc2ccc(-c3cccc(NC(=O)c4cccc(Cl)c4)c3)cc2)CC1 | 9.2% |
| Cc1cc(NC(=O)Nc2ccc3ccn(C)c3c2)c2ccccc2n1 | 10.7% |
| COc1ccc2nccc([C@@H](O)CN3CCC(NCCOc4ccc(F)cc4F)CC3)c2c1 | 6.58% |
| CC(C)Sc1ccc(Cl)cc1CON1C(=N)N=C(N)NC1(C)C | 2.18% |
| COc1cc(Cc2cnc(N)nc2N)cc(OCCCC(=O)O)c1OC | 1.62% |
| Cc1ccoc1C(=O)Nc1cccc(-c2cccc(-c3nc4cc(C(F)(F)F)ccc4[nH]3)c2)c1 | 1.86% |
| Cc1cc(N2CCCC2)nc(Nc2ccc(NC(=O)C(C)Oc3ccccc3)cc2)n1 (stereo not given) | 15.9% |
| COc1ccccc1CNC(=O)c1ccc(N2CCN(c3ccncc3)CC2)cn1 | 2.84% |
| c1ccc2[nH]c(-c3ccc(-c4ccc(CN5CCCCC5)cc4)cc3)nc2c1 | 12.9% |
| O=[N+]([O-])c1cccc(S(=O)(=O)N2CCN(CC(O)COc3ccc(-c4ccccc4)cc3)CC2)c1 (stereo not given) | 1.75% |
| CC(C)(C)C1CCC(CC2=C(C(=O)O)c3ccccc3C2=O)CC1 (stereo not given) | 0.47% |

| SMILES | inhibition |
| --- | --- |
| CCN(CC)CCN(Cc1ccc(-c2ccc(C(F)(F)F)cc2)cc1)C(=O)Cn1c(CCc2ccccc2F)nc(=O)c2ccccc21 | 3.39% |
| Cc1ccc(Nc2nc(C)cc(Nc3cccc(NS(C)(=O)=O)c3)n2)cc1 | 12.5% |
| O=C(O[C@@H]1CN[C@H](C#Cc2cc3ncnc(Nc4ccc5c(cnn5Cc5cccc(F)c5)c4)c3s2)C1)N1CCCC1 | 0.19% |
| OC(CN1CCN(C2CCCCC2)CC1)Cn1c2ccccc2c2cc(Br)ccc21 (stereo not given) | 0.82% |
| CC(C)Nc1nc(NCCc2c[nH]cn2)nc(Nc2ccc(Oc3ccccc3)cc2)n1 | 2.71% |
| CC(C)c1cccc(C(NC(=O)[C@H]2Cc3ccccc3CN2C(=O)c2cccc(N3CCOCC3)c2)C2CCCC2)c1 (stereo not given in full) | 0.21% |
| ON=C(c1nc2ccccc2[nH]1)c1nc2ccccc2[nH]1 | -0.51% |
| Cc1cccc2nc(-c3cccc(-c4cccc(NC(=O)Nc5cccc(C#N)c5)c4)c3)[nH]c12 | 10.1% |
| FC(F)(F)c1cccc(CNCC2CCN(Cc3ccc4c(c3)OCO4)CC2)c1 | 12.1% |
| O=C(NCCCCN1CCC(c2ccc3c(c2OCCO)CCCC3)CC1)c1sc(-c2ccc(C(F)(F)F)cc2)nc1CO | 2.17% |
| Cc1cc(N2CCCN(C)CC2)nc(Nc2ccc(Br)cc2)n1 | -1.23% |
| CC(C)(C)c1ccc(NC(=O)c2ccc(CN3CCCN(Cc4cccc(F)c4)CC3)cc2)cc1 | 13.3% |
| Cc1cc(OCC2CCN(c3ncc(C(=O)NC4CC4)cc3Cl)CC2)ccc1F | 1.07% |
| Oc1ccc2[nH]cc(C3CCN(CCC(c4ccccc4)c4ccccc4)CC3)c2c1 | 3.07% |
| CC(C)c1ccc(Nc2nc(NCCc3c[nH]cn3)nc(NCc3ccccc3)n2)cc1 | 1.6% |
| CCc1ccc(C2CCN(CCCCNC(=O)c3ccc(NC(=O)c4ccc(Cl)cc4)cc3)CC2)c(OC(C)=O)c1 | 3.47% |
| CCOc1ccc2c(=NN=Cc3cccc(F)c3)cc(C)[nH]c2c1 | 1.08% |
| CCCN1CCc2c(sc3nc(SCC(=O)Nc4ccc(C)cc4)n(-c4ccc(C)cc4)c(=O)c23)C1 | 3.25% |
| CN(C)c1ccc(CN2CCC(NC(=O)c3ccc(-c4cccc(Cl)c4)s3)CC2)cc1 | -1% |
| c1ccc2c(C3CCN(CCCCOc4ccc5c(c4)CCN(CC4CC4)CC5)CC3)c[nH]c2c1 | 43.6% |

Target: Glucose transporter (Leishmania mexicana) (UniProt O61059)
Test: ST_JUDE_LEISH: Cytotoxicity at 2uM final concentration against transgenic Leishmania Mexicana promastigotes LmGT2 that are glucose transport deficient and complemented with the L. Mexicana glucose transporter 2. Activity is measured by DNA content using SYBR green in vitro
Format: functional

| SMILES | inhibition |
| --- | --- |
| O=C(NCc1cccc(C(F)(F)F)c1)C(c1cc2ccccc2o1)N1CCN(C(c2ccccc2)c2ccccc2)CC1 (stereo not given) | 0.71% |
| CCc1cc(N2CCN(c3ccccc3F)CC2)nc(SCc2ccc(C(=O)NC3CC3)o2)n1 | 2.15% |
| CCN(CCCN1CCCCC1)c1cc(C)nc(Nc2cc(C)ccc2C)n1 | -0.58% |
| Cn1nc(C(F)(F)F)c(-c2ccc(F)cc2)c1NC(=O)Nc1ccc(F)cc1 | 4.05% |
| COc1ccc2c(c1)S(=O)(=O)N=C(N1CCCC1c1ccc(Cl)c(Cl)c1)N2C (stereo not given) | -1.05% |
| O=C(CSc1nc2ccccc2c(=O)n1CC1CCCO1)Nc1cc(C(F)(F)F)ccc1Cl (stereo not given) | 6.14% |
| CCC[C@@H]([C@@H](CC(C)C)C(=O)N[C@@H](CCCNc1nccc(C(F)(F)F)n1)C(=O)Nc1nccs1)N(O)C=O | 3.22% |
| Cc1n[nH]c(C)c1C1CCN(CC2CCC(NC(=O)/C=C/c3ccc(Cl)c(Cl)c3)CC2)CC1 (stereo not given) | 5.93% |
| O=C(C=Cc1ccc(Cl)c(Cl)c1)NCCCCCN1CCC(CCNC(=O)c2sc3ccccc3c2Cl)CC1 | 8.75% |
| CN1CCCN(Cc2ccc(-c3cccc(NC(=O)c4cccc(Cl)c4)c3)cc2)CC1 | 9.24% |
| Cc1cc(NC(=O)Nc2ccc3ccn(C)c3c2)c2ccccc2n1 | 8.87% |
| COc1ccc2nccc([C@@H](O)CN3CCC(NCCOc4ccc(F)cc4F)CC3)c2c1 | -1.61% |
| CC(C)Sc1ccc(Cl)cc1CON1C(=N)N=C(N)NC1(C)C | 0.87% |
| COc1cc(Cc2cnc(N)nc2N)cc(OCCCC(=O)O)c1OC | 1.78% |
| Cc1ccoc1C(=O)Nc1cccc(-c2cccc(-c3nc4cc(C(F)(F)F)ccc4[nH]3)c2)c1 | -0.44% |
| Cc1cc(N2CCCC2)nc(Nc2ccc(NC(=O)C(C)Oc3ccccc3)cc2)n1 (stereo not given) | 7.47% |
| COc1ccccc1CNC(=O)c1ccc(N2CCN(c3ccncc3)CC2)cn1 | 1.11% |
| c1ccc2[nH]c(-c3ccc(-c4ccc(CN5CCCCC5)cc4)cc3)nc2c1 | 10.6% |
| O=[N+]([O-])c1cccc(S(=O)(=O)N2CCN(CC(O)COc3ccc(-c4ccccc4)cc3)CC2)c1 (stereo not given) | 4.46% |
| CC(C)(C)C1CCC(CC2=C(C(=O)O)c3ccccc3C2=O)CC1 (stereo not given) | -1.33% |

| SMILES | inhibition |
| --- | --- |
| CCN(CC)CCN(Cc1ccc(-c2ccc(C(F)(F)F)cc2)cc1)C(=O)Cn1c(CCc2ccccc2F)nc(=O)c2ccccc21 | 2.3% |
| Cc1ccc(Nc2nc(C)cc(Nc3cccc(NS(C)(=O)=O)c3)n2)cc1 | 9.23% |
| O=C(O[C@@H]1CN[C@H](C#Cc2cc3ncnc(Nc4ccc5c(cnn5Cc5cccc(F)c5)c4)c3s2)C1)N1CCCC1 | -1.8% |
| OC(CN1CCN(C2CCCCC2)CC1)Cn1c2ccccc2c2cc(Br)ccc21 (stereo not given) | 0.47% |
| CC(C)Nc1nc(NCCc2c[nH]cn2)nc(Nc2ccc(Oc3ccccc3)cc2)n1 | -1.98% |
| CC(C)c1cccc(C(NC(=O)[C@H]2Cc3ccccc3CN2C(=O)c2cccc(N3CCOCC3)c2)C2CCCC2)c1 (stereo not given in full) | 0.64% |
| ON=C(c1nc2ccccc2[nH]1)c1nc2ccccc2[nH]1 | 0.76% |
| Cc1cccc2nc(-c3cccc(-c4cccc(NC(=O)Nc5cccc(C#N)c5)c4)c3)[nH]c12 | 10.3% |
| FC(F)(F)c1cccc(CNCC2CCN(Cc3ccc4c(c3)OCO4)CC2)c1 | 12.3% |
| O=C(NCCCCN1CCC(c2ccc3c(c2OCCO)CCCC3)CC1)c1sc(-c2ccc(C(F)(F)F)cc2)nc1CO | 3.21% |
| Cc1cc(N2CCCN(C)CC2)nc(Nc2ccc(Br)cc2)n1 | 1.6% |
| CC(C)(C)c1ccc(NC(=O)c2ccc(CN3CCCN(Cc4cccc(F)c4)CC3)cc2)cc1 | 11.8% |
| Cc1cc(OCC2CCN(c3ncc(C(=O)NC4CC4)cc3Cl)CC2)ccc1F | -1.06% |
| Oc1ccc2[nH]cc(C3CCN(CCC(c4ccccc4)c4ccccc4)CC3)c2c1 | 4.21% |
| CC(C)c1ccc(Nc2nc(NCCc3c[nH]cn3)nc(NCc3ccccc3)n2)cc1 | 0.61% |
| CCc1ccc(C2CCN(CCCCNC(=O)c3ccc(NC(=O)c4ccc(Cl)cc4)cc3)CC2)c(OC(C)=O)c1 | 3.54% |
| CCOc1ccc2c(=NN=Cc3cccc(F)c3)cc(C)[nH]c2c1 | 2.7% |
| CCCN1CCc2c(sc3nc(SCC(=O)Nc4ccc(C)cc4)n(-c4ccc(C)cc4)c(=O)c23)C1 | 3.72% |
| CN(C)c1ccc(CN2CCC(NC(=O)c3ccc(-c4cccc(Cl)c4)s3)CC2)cc1 | 0.31% |
| c1ccc2c(C3CCN(CCCCOc4ccc5c(c4)CCN(CC4CC4)CC5)CC3)c[nH]c2c1 | 6.07% |
